Source: the supplement of paper PMC13380429

Tested on: Vero E6 infected with SARS-CoV-2
Assay: inhibition of SARS-CoV-2 cytopathic effect; higher = more antiviral protection, active = above 15
Settings: 48 h

Measured: inhibition of SARS-CoV-2 cytopathic effect

CN(C)CCC(c1ccccc1)c1ccccn1 (stereo not given) [pheniramine]
inactive: 1 nM -0.78% | 8.33 nM 3.08% | 100 nM 0.29% | 833.33 nM 2.25% | 10000 nM -0.28%

C[C@@H]1O[C@@H](O[C@H]2[C@H](Oc3cc(O)c4c(c3)O[C@H](c3ccc(O)cc3)CC4=O)O[C@H](CO)[C@@H](O)[C@@H]2O)[C@H](O)[C@H](O)[C@H]1O [Naringin (Naringoside)]
inactive: 1 nM -3.68% | 8.33 nM -1.36% | 100 nM -3.02% | 833.33 nM -1.1% | 10000 nM 1.71%

COc1cc(Nc2ncc(F)c(Nc3ccc4c(n3)NC(=O)C(C)(C)O4)n2)cc(OC)c1OC
inactive: 1 nM -3.02% | 8.33 nM -0.43% | 100 nM -2.04% | 833.33 nM -4.61% | 10000 nM -4.19%

CCc1ccc(OCc2ccccc2C(=O)Nc2ccc3nc(C)cc(N)c3c2)cc1
inactive: 1 nM 0.87% | 8.33 nM 3.61% | 100 nM 2.46% | 833.33 nM 1.94% | 10000 nM -28.4%

CN1CCC(=C2c3ccccc3CCc3sccc32)CC1 [pizotifen]
inactive: 1 nM 2.55% | 8.33 nM -0.27% | 100 nM 0.72% | 833.33 nM 1.5% | 10000 nM -3.38%

CN(C)c1cccc(Oc2cnc(Nc3cccc(O)c3)nc2)c1
inactive: 1 nM -2.69% | 8.33 nM 0.57% | 100 nM -1.76% | 833.33 nM 2.09% | 10000 nM -3.69%
